We go through 48 molecules from PubChem BioAssay AID1851 (National Center for Advancing Translational Sciences (NCATS), 2009).

The structures appear in SMILES notation. The campaign covered roughly 16,000 compounds. About 5,100 (32%) were called active. Roughly 25% stayed inconclusive and do not appear here. Some of the results follow. A number with no mark means an inactive call. Calls come from the whole dose curve; as a rule, active = well fitted curve in the direction sought with a large enough effect; inconclusive = small, poorly fitted or top-dose-only effect, or effect the other way; inactive = no such curve, though single readings can be large or run the other way.
% is set by controls: 0 for no effect and ±100 for the full control effect.

For the test, the target named is Cytochrome P450 3A4 (Homo sapiens) (UniProt P08684). The experiment in a line: Cytochrome panel assay with activity outcomes. To be noted: recombinant CYP, pro-luciferin dealkylation, luminescence, p450-cyp3a4; series mostly up to 57.1 µM; activity, negative = inhibition: at the top concentration.
Sequence of Cytochrome P450 3A4 (Homo sapiens) (P08684 whole entry, looked up): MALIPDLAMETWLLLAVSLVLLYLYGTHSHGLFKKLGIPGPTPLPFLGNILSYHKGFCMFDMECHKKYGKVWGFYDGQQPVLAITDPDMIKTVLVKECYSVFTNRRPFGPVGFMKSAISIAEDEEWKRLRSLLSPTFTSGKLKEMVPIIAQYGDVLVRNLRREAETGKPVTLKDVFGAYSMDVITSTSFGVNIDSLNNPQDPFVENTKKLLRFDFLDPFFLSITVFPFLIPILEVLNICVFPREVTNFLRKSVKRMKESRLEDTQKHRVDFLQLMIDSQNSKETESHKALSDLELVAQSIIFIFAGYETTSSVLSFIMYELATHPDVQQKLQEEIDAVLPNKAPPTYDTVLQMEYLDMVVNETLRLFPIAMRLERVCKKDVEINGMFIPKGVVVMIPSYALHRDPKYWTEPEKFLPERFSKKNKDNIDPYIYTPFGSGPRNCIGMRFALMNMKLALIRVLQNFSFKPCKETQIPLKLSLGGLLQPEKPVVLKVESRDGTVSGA
Turning to `Cc1noc(C)c1C(=O)N1CCC2(CC1)CN(c1ccccc1)C2`, the “activity, negative = inhibition” value is 25%. Consider `O=C(Nc1ccnc(-c2cccnc2)n1)c1ccccc1Cl`, for which the activity, negative = inhibition is 3.82% [at 2.29 µM].

Consider `CCc1cc(C(=O)NNC(=S)NCC2CCCO2)cs1` (stereo not drawn), for which the “activity, negative = inhibition” value is -21.7%.

With `CCOC(=O)c1sc(NC(=O)CSc2nc(C)cc(C)n2)c(C#N)c1C`, the AC50 was 10 µM (active).

For the molecule `Cc1cc(=O)n2c3ccccc3n(CC(O)CN3CCCCC3)c2c1C#N` (stereo not drawn), the AC50 entry was “inactive”. For `COc1cc(/C=N\Nc2ccc([N+](=O)[O-])cc2)ccc1OCC(=O)Nc1ccc(C)c(C)c1`, the AC50 was 3.98 µM (active).

For `[O-][N+]1(CC[N+]2([O-])CCCCC2)CCCCC1`, the activity, negative = inhibition is -11.4% [at 11.4 µM]. Regarding `Cc1cc(Oc2ccccc2)nc(NCc2ccccc2)n1`, the activity, negative = inhibition is 7.15% [at 11.4 µM]. `c1ccc(-n2ncc3c2ncn2cnnc32)cc1`: the “activity, negative = inhibition” value is -14.2%.

With `COc1ccc(CNc2cc(-c3ccoc3)ncn2)c(OC)c1`, the concentration at half-maximal activity (AC50) is 15.8 µM (active). For `COc1cccc(Cn2c(=O)cnc3cnc(Nc4cccc(OC)c4)nc32)c1`, the AC50 was 2 µM (active). In the case of `CC(C)NC(=O)N1CC[C@@]2(CCCN(S(C)(=O)=O)C2)C1`, the “activity, negative = inhibition” value was -7.99%. `O=C(CCCCCn1c(=S)[nH]c2cc3c(cc2c1=O)OCO3)N1CCN(C2CCCCC2)CC1`: the AC50 was 1.12 µM (active). For the molecule `COc1ccc2c(c1)CCc1c(C(=O)N3CCCCCC3)noc1-2`, the AC50 was 14.1 µM (active). `COCCn1c(=O)c(-c2cc(F)cc(F)c2)nc2cnc(N(C)C)nc21`: the “activity, negative = inhibition” value is 14.1%.

For `CCc1ccc(C(C(=O)NCc2ccc(OC)cc2)N(CCOC)C(=O)Cc2cccs2)cc1` (stereo not drawn), the AC50 was 1 µM (active). For the molecule `Cc1nc(C(=O)Nc2ccc(Cl)cc2Cl)nn1-c1cc(OC(C)C)c(Cl)cc1Cl`, the “activity, negative = inhibition” value was -10.6%. Consider `CNc1nc(-c2cccc(C#N)c2)nc2ccccc12`, for which the concentration at half-maximal activity (AC50) was 10 µM (active). For `CO[C@H]1COC(=O)[C@H]2CCCN2C(=O)[C@@H](C)COC(=O)C/C=C\[C@@H]1C`, the activity, negative = inhibition is -39.8% [at 11.4 µM]. In the case of `COc1ccccc1C(=O)Nc1cc2c(ccc3ccccc32)oc1=O`, the “activity, negative = inhibition” value was -6.45%.

Turning to `Cc1n[nH]c(=O)n1-c1cccc(C(F)(F)F)c1`, the “activity, negative = inhibition” value is 5.28%.

On to `CC(=O)ON(C(C)=O)S(=O)(=O)c1ccc(Cl)cc1`, for which the “activity, negative = inhibition” value is -17.1%. The same measure, in the same setting: in the case of `COc1ccc(-n2nc3cc(C)c(NC(=S)NC(=O)c4ccccc4C)cc3n2)cc1` it was -17.3% [at 11.4 µM]. `CCCc1c(OCCCOc2ccc(OCC(=O)O)cc2)ccc(C(C)=O)c1O`: the “activity, negative = inhibition” value was -20.2%.

For the molecule `O=C(/C=C/c1ccccc1)NNC(=O)c1cccnc1`, the activity, negative = inhibition is -12% [at 2.29 µM]. Same read-out and setting: in the case of `CCS(=O)(=O)N1CCC(C(=O)NCCCN2CCCC2)CC1` it was -16%.

Regarding `CC(C)CCNC(=O)C12CN(Cc3ccccc3)CC1C(c1cccc([N+](=O)[O-])c1)=NO2` (stereo not drawn), the AC50 was 12.6 µM (active). For `Cc1ccc(S(=O)(=O)N2CCC(C(=O)O)(c3ccccc3)CC2)cc1`, the activity, negative = inhibition was 12.2% [at 11.4 µM]. With `Cc1nn(Cc2ccc([N+](=O)[O-])cc2)c(=O)n1-c1cccc(F)c1`, the “activity, negative = inhibition” value is 4.03%.

Take `COc1ccccc1CNC(=O)C1CCN(S(=O)(=O)N2CC(C)CC(C)C2)CC1` (stereo not drawn): the half-maximal activity concentration (AC50) is 11.2 µM (active). On the same count and under the same terms, in the case of `COc1ccc2[nH]cc(CCNc3ncnc4ccc(-c5ccc(C(=O)N(C)C)cc5)cc34)c2c1` it was 2.51 µM (active); in that of `O=C1[C@H]2[C@H]3[C@H](O)[C@H](O)C/C(=N/OCc4ccccc4)[C@@H]3CC[C@@H]2C(=O)N1Cc1ccc2c(c1)OCO2`, 2 µM (active). As for `CCCSc1nc(NCc2ccco2)c2c3c(sc2n1)COC(C)(C)C3`, the AC50 was 15.8 µM (active). For `CC(=O)C[C@H](O)[C@@H](NC(=O)OC(C)(C)C)C(C)C`, the activity, negative = inhibition was -26.2% [at 11.4 µM]. For `COc1ccc2c(c1)N(CC[C@H]1CCCCN1C)c1ccccc1S2`, the activity, negative = inhibition was -24.2% [at 11.4 µM].

Take `COc1ccc(C(=O)CN(C(=O)c2ccc(Cl)cc2)N2C(=O)c3ccccc3C2=O)cc1`: the AC50 is 8.91 µM (active). For the molecule `CC[C@H](CO)NCCN[C@@H](CC)CO`, the activity, negative = inhibition is 4.95% [at 25.6 µM]. In the case of `O=C(c1ccco1)N1CCC2(CCCN(C(c3ccccc3)c3ccccc3)C2)CC1`, the AC50 is 12.6 µM (active). As for `O=C(N/C(=C/c1ccc(Br)cc1)c1nc2ccccc2[nH]1)c1ccco1`, the AC50 was 1.58 µM (active).

For the molecule `COc1ccccc1CN(Cc1cc2cc(C)cc(C)c2[nH]c1=O)Cc1nnnn1CC1CCCO1` (stereo not drawn), the AC50 is 10 µM (active).

As for `Nc1ccc(N=Nc2c(S(=O)(=O)O)cc3ccccc3c2S(=O)(=O)O)cc1`, the activity, negative = inhibition was 5.34% [at 11.4 µM]. Consider `Cc1cccc(-n2cccc2)c1C#N`, for which the “activity, negative = inhibition” value is 0.0083%. As for `CCS(=O)(=O)N1CCC(C(=O)NCc2ccc(F)cc2Cl)CC1`, the “activity, negative = inhibition” value was -27.7%. Take `CS(=O)(=O)Nc1cccc(-c2nc(NCCN3CCOCC3)c3ccccc3n2)c1`: the AC50 is 15.8 µM (active). `CNc1ncnc2ccc(-c3ccccc3OC)cc12`: the AC50 was 20 µM (active).

As to `CCc1c(O)nc2sc3ccccc3n2c1=O`, the “activity, negative = inhibition” value is -8.69%. For `O=C(Nc1ncc(Cc2cccc(Cl)c2)s1)C1=NCCN1`, the “activity, negative = inhibition” value is -16.4%. The same measure, in the same setting: in the case of `CSc1nc(-c2ccc(C)cc2)nc(C(Cl)Cl)n1` it was -4.04%.

As usually defined, the AC50 is the concentration giving half of the maximal activity seen.
